Experimental data published in PubChem BioAssay (NCATS).
Inconclusive results are not listed. Activity calls are given as the source filed them. The call rests on the fitted dose curve; in most records, active means well fitted inhibition curve with a large enough effect; inconclusive means small, poorly fitted or top-dose-only effect; inactive means flat fitted curve, though single readings scatter.

test system: not listed separately; assay: qHTS Assay for Lipid Storage Modulators (AID 1519); details: Drosophila S3 cells, BODIPY lipid droplet/cell ratio, laser cytometry; measured here: lipid channel max response; cells loaded with oleic acid
Method in brief: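 Cells seeded at 5,000 per well were treated with compounds over a concentration series and loaded with oleic acid (400 uM, as added). Lipid droplet fluorescence (488 nm excitation, 500-530 nm channel) was read by laser-scanning cytometry and normalized to 20 uM Triacsin C.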

| Compound | max response [%] |
| --- | --- |
| COC1(C)CCC2OC2(C)CCC2C1CC2(C)C (stereo unspecified) | 11.9 |
| C=C1C2CC[C@@]3(C)C(c4ccoc4)OC(=O)C[C@@]13OC1CC(=O)C(C)(C)C(CC(=O)OC)[C@]12C (stereo partly specified) | -5.31 |
| COc1cc2c(cc1OC)Cc1cc(OC)c(OC)cc1Cc1cc(OC)c(OC)cc1C2 | 2.42 |
| CC(C)/C(O)=C1/C(=O)OC(c2ccoc2)[C@@]2(C)C(O)C(O)[C@@]34OC5(C)OC67CC(C)(C(O)[C@@]6(O)C(O)[C@@]3(O5)C12)C(CC(=O)O)[C@@]74C (stereo partly specified) | 0.302 |
| CC1(C)SC2C(NC(=O)C(N)c3ccccc3)C(=O)N2C1C(=O)O (stereo unspecified) | 29.5 |
| CC[C@H](C)[C@H](NC(=O)OCC1c2ccccc2-c2ccccc21)C(=O)O | -2.84 |
| C=C1C2CC[C@@]3(C)C(c4ccoc4)OC(=O)C[C@@]13OC1CC(=O)C(C)(C)C(C(O)C(=O)OC)[C@]12C (stereo partly specified) | 18.5 |
| NCC1O[C@@H](O[C@@H]2C(O)[C@H](O[C@H]3OC(CO)C(O)C(N)C3O)[C@@H](N)C[C@H]2N)C(N)C(O)C1O (stereo partly specified) | 32.5 |
| COc1c(Cl)ccc(Cl)c1C(=O)O | -7.42 |
| O=c1c(-c2ccc(O[C@@H]3O[C@H](CO)[C@@H](O)[C@H](O)[C@H]3O)cc2)coc2cc(O)cc(O)c12 | 5.64 |
| Nc1ncnc2c1ncn2C1CC(O)C(CO)O1 (stereo unspecified) | -5.3 |

target: Ubiquitin carboxyl-terminal hydrolase 1 (Homo sapiens) (UniProt O94782); assay: Inhibitors of USP1/UAF1: Pilot qHTS (AID 504865); details: purified USP1/UAF1, Ub-rhodamine cleavage fluorescence; series mostly up to 114 µM; activity change, negative = inhibition: at the top concentration;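 further: rhodamine fluorescence freed from ubiquitin-rhodamine substrate followed over time; top concentration of the series differs between compounds; on the % scale 0 is the no-effect control and ±100 the full control effect; nearly all actives have a fitted effect of over 35% in size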
Method in brief: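 Kinetic fluorescence assay: 1nM USP1/UAF1, 15 min compound preincubation, then 150nM Ub-Rho; 480/540 nm.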

Ubiquitin carboxyl-terminal hydrolase 1 (Homo sapiens), sequence (O94782 whole entry, looked up): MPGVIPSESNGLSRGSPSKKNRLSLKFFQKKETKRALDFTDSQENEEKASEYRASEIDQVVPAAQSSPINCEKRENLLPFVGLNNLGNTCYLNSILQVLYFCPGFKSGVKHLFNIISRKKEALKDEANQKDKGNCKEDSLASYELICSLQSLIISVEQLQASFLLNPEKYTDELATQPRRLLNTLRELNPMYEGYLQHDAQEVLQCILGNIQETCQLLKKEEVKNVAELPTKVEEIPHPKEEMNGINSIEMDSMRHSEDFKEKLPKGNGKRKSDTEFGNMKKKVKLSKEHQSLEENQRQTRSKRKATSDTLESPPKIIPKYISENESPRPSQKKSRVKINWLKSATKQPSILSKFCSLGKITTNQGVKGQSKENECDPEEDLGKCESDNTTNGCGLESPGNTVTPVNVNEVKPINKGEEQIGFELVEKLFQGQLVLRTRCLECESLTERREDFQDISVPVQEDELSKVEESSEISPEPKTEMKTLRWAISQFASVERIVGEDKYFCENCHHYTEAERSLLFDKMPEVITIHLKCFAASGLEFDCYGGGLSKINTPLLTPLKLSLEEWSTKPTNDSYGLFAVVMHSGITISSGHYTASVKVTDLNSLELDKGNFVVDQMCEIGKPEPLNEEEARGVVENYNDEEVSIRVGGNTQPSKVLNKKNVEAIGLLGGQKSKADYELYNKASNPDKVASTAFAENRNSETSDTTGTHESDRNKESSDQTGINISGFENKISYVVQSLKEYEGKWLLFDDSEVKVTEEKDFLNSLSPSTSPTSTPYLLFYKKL

| Compound | activity change, negative = inhibition | Potency |
| --- | --- | --- |
| COC(=O)CC1C(C)(C)C(OC(C)=O)[C@@]2(O)C=C3C4CC(=O)OC(c5ccoc5)[C@]4(C)CCC3[C@@]1(C)C2=O (stereo partly specified) | -11% (inactive) | – |
| CC1(C)C(=O)CC[C@@]2(C)C1CC(O)[C@@]1(C)C3=CC(=O)OC(c4ccoc4)[C@]3(C)CCC21 (stereo partly specified) | -9.15% (inactive) | – |
| O=c1ccn([C@H]2C[C@H](O)[C@@H](CO)O2)c(=O)[nH]1 | -6.39% (inactive) | – |
| COc1cc(OC)c2c(=O)c(OC)c(-c3ccc(OC)c(OC)c3)oc2c1 | -12.4% (inactive) | – |
| COC(=O)CC1C(C)(C)C(=O)C2CC3=C4CC(=O)OC(c5ccoc5)[C@]4(C)CCC3[C@@]1(C)C2=O (stereo partly specified) | -14.4% (inactive) | – |
| CC(=O)OC1CC2C(C)(C)C(O)CC(O)[C@@]2(C)C2CC[C@@]3(C)C(=CC(=O)OC3c3ccoc3)[C@]12C (stereo partly specified) | -14.8% (inactive) | – |
| C=CC1=C(C(=O)O)N2C(=O)C(NC(=O)/C(=N\O)c3csc(N)n3)C2SC1 (stereo unspecified) | -10.6% (inactive) | – |
| COC(=O)CC1C(C)(C)C(O)C2CC3=C4C=C(OC)OC(c5ccoc5)[C@]4(C)CCC3[C@@]1(C)C2=O (stereo partly specified) | -6.82% (inactive) | – |
| NCC1O[C@@H](OC2C(N)C[C@H](N)[C@@H](O[C@H]3OC(CO)C(O)C(N)C3O)C2O)C(N)C(O)C1O (stereo partly specified) | -5.38% (inactive) | – |
| COc1ccc2c(c1)OCC(Cc1ccc(OC)c(O)c1)C2=O (stereo unspecified) | -10.4% (inactive) | – |
| CC1=CC(=O)[C@@H]2C[C@H]1C2(C)C | -5.22% (inactive) | – |
| CCN(CC)Cc1ccc(Nc2ccnc3cc(Cl)ccc23)cc1O | -4.08% (inactive) | – |
| CC(C)[C@H]1CC[C@@H](C)C[C@H]1O | -0.755% (inactive) | – |
| CC1=C(C2=C(C)C(C(C)C)C3=C(C(=O)C(O)C3O)C2O)C(O)C2=C(C(O)C(O)C2=O)C1C(C)C (stereo unspecified) | -10.8% (inactive) | – |
| O=C(O)C1OC(O)C(O)C(O)C1O (stereo unspecified) | -3.36% (inactive) | – |
| CCCCCC(=O)Cc1cc(O)cc(O)c1C(=O)Oc1cc(CC(=O)CCCCC)c(C(=O)O)c(OC)c1 | -15.1% (inactive) | – |
| COC(=O)CC1C(C)(C)C(OC(C)=O)C2CC3C4CC(=O)OC(c5ccoc5)[C@]4(C)CCC3[C@@]1(C)C2=O (stereo partly specified) | -10.1% (inactive) | – |
| C[C@@H]1O[C@@H](O[C@H]2[C@H](Oc3cc(O)c4c(c3)O[C@H](c3ccc(O)cc3)CC4=O)O[C@H](CO)[C@@H](O)[C@@H]2O)[C@H](O)[C@H](O)[C@H]1O | -3.71% (inactive) | – |
| Cc1cc(=O)oc2cc(O[C@@H]3O[C@H](C(=O)O)[C@@H](O)[C@H](O)[C@H]3O)ccc12 | -14.5% (inactive) | – |
| C=C[C@](C)(O)CCC1C(=C)CCC2[C@@](C)(CO)CCC[C@@]12C (stereo partly specified) | -12.7% (inactive) | – |

| Compound | activity change, negative = inhibition | Potency |
| --- | --- | --- |
| COC1OC2COC(c3ccccc3)OC2C(O)C1O (stereo unspecified) | 2.43% (inactive) | – |
| COc1cccc2c1CCC1CC(=O)CC[C@@]21C (stereo partly specified) | -9.53% (inactive) | – |
| Nc1ccn([C@H]2C[C@H](O)[C@@H](CO)O2)c(=O)n1 | -6.44% (inactive) | – |
| O=c1[nH]c(=O)n([C@@H]2O[C@H](CO)[C@@H](O)[C@H]2O)cc1Br | 0.801% (inactive) | – |
| CNc1ccccc1C(=O)N1CCc2c([nH]c3ccccc23)C1=O | -13.4% (inactive) | – |
| C/C=C(\C)C(=O)OC1[C@@H]2C=C3C4CC(=O)OC(c5ccoc5)[C@]4(C)CCC3[C@@](C)(C2=O)C(C(O)C(=O)OC)C1(C)C (stereo partly specified) | -15.5% (inactive) | – |
| COc1ccc2c(c1)OCC(Cc1ccc(OC)c(OC)c1)C2O (stereo unspecified) | -13.7% (inactive) | – |
| Cc1ccc2c(c1)CC[C@H]1CC(=O)CC[C@@]21C | -14.9% (inactive) | – |
| O=c1cc(-c2cccc(O)c2)oc2ccc(O)cc12 | -1.78% (inactive) | – |
| COC1(C)CCC2OC2(C)CCC2C1CC2(C)C (stereo unspecified) | -7.68% (inactive) | – |
| C=C1C2CC[C@@]3(C)C(c4ccoc4)OC(=O)C[C@@]13OC1CC(=O)C(C)(C)C(CC(=O)OC)[C@]12C (stereo partly specified) | -11.2% (inactive) | – |
| COc1cc2c(cc1OC)Cc1cc(OC)c(OC)cc1Cc1cc(OC)c(OC)cc1C2 | -4.88% (inactive) | – |
| CC(C)/C(O)=C1/C(=O)OC(c2ccoc2)[C@@]2(C)C(O)C(O)[C@@]34OC5(C)OC67CC(C)(C(O)[C@@]6(O)C(O)[C@@]3(O5)C12)C(CC(=O)O)[C@@]74C (stereo partly specified) | -9.45% (inactive) | – |
| CC1(C)SC2C(NC(=O)C(N)c3ccccc3)C(=O)N2C1C(=O)O (stereo unspecified) | -8.08% (inactive) | – |
| CC[C@H](C)[C@H](NC(=O)OCC1c2ccccc2-c2ccccc21)C(=O)O | -8.14% (inactive) | – |
| C=C1C2CC[C@@]3(C)C(c4ccoc4)OC(=O)C[C@@]13OC1CC(=O)C(C)(C)C(C(O)C(=O)OC)[C@]12C (stereo partly specified) | -7.45% (inactive) | – |
| NCC1O[C@@H](O[C@@H]2C(O)[C@H](O[C@H]3OC(CO)C(O)C(N)C3O)[C@@H](N)C[C@H]2N)C(N)C(O)C1O (stereo partly specified) | -2.1% (inactive) | – |
| COc1c(Cl)ccc(Cl)c1C(=O)O | -2.26% (inactive) | – |
| O=c1c(-c2ccc(O[C@@H]3O[C@H](CO)[C@@H](O)[C@H](O)[C@H]3O)cc2)coc2cc(O)cc(O)c12 | -2.56% (inactive) | – |
| Nc1ncnc2c1ncn2C1CC(O)C(CO)O1 (stereo unspecified) | – | inactive |
